The text below walks through data of PubChem BioAssay.

Assay [1] is described as follows: inhibitors of TNFa-induced NFkB p65 translocation, primary screen, imaging, HUVEC, MLSMR starter and 10KST1 sets (AID 438;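 active means inhibition above 20% together with a positive visual image hit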;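 further: compound added about 3h40 before a 20 min TNFalpha stimulation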;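 on inhibition: signal is the nuclear over cytoplasmic p65 intensity ratio per well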). The conditions noted are these: HUVEC TNFa-induced p65 nuclear translocation; cell count: measured here: nuclei count (cytotoxicity indicator), at 2.08 µM; inhibition: at 2 µM, stronger effect = higher value, 0% TNFa-plus-vehicle, 100% no-TNFa wells.
Assay [2] can be described thus: inhibitors of mutant huntingtin aggregation, primary screen, imaging, exon1htt(103Q)mCFP cells, high-content imaging (AID 483;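 active means visual image review flags a hit and inhibition of aggregation exceeds 20%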;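 further: compound exposure lasted 3 days before fixation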;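 on nuclei count: percent of the per-plate median nuclei count of sample wells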). As to conditions: exon1htt(103Q)mCFP cell line, aggregate imaging, at 2 µM; inhibition of aggregation: stronger effect = higher value; nuclei count: measured here: cell count, toxicity.
Assay [3] is described as follows: inhibitors of E-selectin induction by TNFa, primary screen, imaging, HUVEC, immunofluorescence, MLSMR starter and 10KST1 sets (AID 487;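 active means visually confirmed hit in the image check and inhibition above 20%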;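 on inhibition: signal is fraction of cell area covered by stained E-selectin grains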;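 on nuclei count: 100% = median nuclei count of all wells on the same plate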). As to conditions: HUVEC TNFalpha-induced E-selectin immunofluorescence imaging, at 2 µM; inhibition: stronger effect = higher value; nuclei count: measured here: cell number, toxicity.
The target of assay [4] is Voltage-gated potassium channel subunit beta-2 (Rattus norvegicus) (UniProt P62483). The assay can be described thus: KvBeta enzyme negative modulators, primary screen, biochemical, NADPH fluorescence (AID 622).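 Further: slope of raw intensity against log time taken from 70 to 1610 s.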 The conditions noted are these: recombinant KvBeta, 4-cyanobenzaldehyde reduction, at 10 µM, stronger effect = higher value.
Assay [5] has the same target. The assay can be described thus: KvBeta positive modulators, primary screen, biochemical, NADPH fluorescence (AID 623;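 active means NADPH fluorescence slope more negative than the mean of all samples by about 3 SD, 99.7% confidence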;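 further: fluorescence intensity change per second fitted from 20 to 320 s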). The conditions noted are these: Recombinant KvBeta, NADPH fluorescence decrease slope, 10 min; at 10 µM; stronger effect = lower value.
Assay [6] concerns the target Alpha-2C adrenergic receptor (Homo sapiens) (UniProt P18825). The assay is described as follows: modulators of alpha2C/GIRK thallium flux, primary screen, cell-based, HEK293 alpha2C/GIRK1/2 (AID 624;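 active means fluorescence slope after compound addition differing from the mean of all screened samples at 99.7% confidence, in either direction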;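 further: slope of fluorescence ratio to pre-addition baseline per second over 15 to 24 s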). As to conditions: thallium flux BTC fluorescence, at 10 µM, actives lie on both sides.
A short description of assay [7]: inhibitors of Sendai virus-induced IRF3 signaling, primary screen, TLR/RLR signaling modifier project, cell-based, Sendai virus stimulus, luciferase, 10K MLSCN set (AID 602276;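 active means inhibition at or above 50% at 10 µM; inactive means inhibition below 50%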;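 further: firefly luciferase from ISG56 promoter only with Renilla not read in this screen; 0% = Sendai virus plus DMSO and 100% = medium plus DMSO without virus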). The conditions noted are these: HEK293 RL24 IRF3 luciferase reporter, at 10 µM, stronger effect = higher value.
Assay [8] in a line: inhibitors of poly I:C-induced TLR3 signaling, primary screen, cell-based, poly I:C stimulus, luciferase, 10K MLSCN set (AID 602277;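 active means inhibition of the reporter signal at or above 50%; inactive means inhibition below 50%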). As to conditions: HEK293-TLR3 RL24 IRF3 luciferase reporter, at 10 µM, stronger effect = higher value. (In general: Reporter assays use an easily measured gene product as a stand-in for the process of interest.)

Molecules are shown by their SMILES. Activity calls are given as the source filed them.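 How the source made its calls, unless noted: active means fluorescence slope higher than the sample average by over 3 SD (cut at about -0.22 in these data, passing the limit was not always enough); inactive means the rest.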

Sequence of Voltage-gated potassium channel subunit beta-2 (Rattus norvegicus) (P62483 whole entry, looked up): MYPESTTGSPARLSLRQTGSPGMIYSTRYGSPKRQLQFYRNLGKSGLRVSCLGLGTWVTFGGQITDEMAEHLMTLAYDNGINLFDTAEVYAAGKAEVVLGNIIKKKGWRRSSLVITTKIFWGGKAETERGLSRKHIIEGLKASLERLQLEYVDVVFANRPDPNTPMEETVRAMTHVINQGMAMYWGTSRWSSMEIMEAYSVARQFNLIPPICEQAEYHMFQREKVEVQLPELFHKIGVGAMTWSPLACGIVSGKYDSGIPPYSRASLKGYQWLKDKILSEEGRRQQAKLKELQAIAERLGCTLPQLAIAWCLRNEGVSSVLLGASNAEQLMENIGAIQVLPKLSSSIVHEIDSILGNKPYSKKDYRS
Sequence of Alpha-2C adrenergic receptor (Homo sapiens) (P18825 whole entry, looked up): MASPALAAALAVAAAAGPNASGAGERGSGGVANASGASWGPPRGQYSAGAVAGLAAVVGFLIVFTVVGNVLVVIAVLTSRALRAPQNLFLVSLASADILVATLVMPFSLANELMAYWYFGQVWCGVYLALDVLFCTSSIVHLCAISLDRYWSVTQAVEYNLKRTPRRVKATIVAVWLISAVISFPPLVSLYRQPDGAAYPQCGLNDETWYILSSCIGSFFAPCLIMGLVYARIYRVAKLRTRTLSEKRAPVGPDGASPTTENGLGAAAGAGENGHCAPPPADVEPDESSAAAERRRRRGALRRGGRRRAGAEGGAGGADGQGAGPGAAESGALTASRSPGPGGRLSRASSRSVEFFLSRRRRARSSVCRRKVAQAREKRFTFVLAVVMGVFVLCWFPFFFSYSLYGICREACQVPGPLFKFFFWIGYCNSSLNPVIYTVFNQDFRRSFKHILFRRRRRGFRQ

Turning to `COc1ccccc1Nc1nc(N)nc(-c2cc3ccccc3o2)n1`, the cell count in assay [1] came to 153. In addition, the inhibition in assay [1] is 1.2% (inactive); in assay [3], 25.7% (inactive); in assay [7], -39.9% (inactive); in assay [8] it was -99.9% (inactive). Further, the inhibition of aggregation in assay [2] is -7.1% (inactive). Besides, the nuclei count in assay [2] was determined as 89.1%; in assay [3], 85.7%. For the same compound, the fluorescence slope in assay [4] is -0.332 (inactive). Further, the NADPH fluorescence slope in assay [5] was -3.9e-05 (inactive). The slope in assay [6] is 0.00555 (inactive).
Consider `CCCN1C=CC(=C2C(=O)c3ccccc3C2=O)C=C1`, for which, in assay [1], the cell count came to 418. The inhibition in assay [1] is 2% (inactive); in assay [3], -7.6% (inactive); in assay [7], 29.8% (inactive); in assay [8], 89.4% (active). The inhibition of aggregation in assay [2] was 16.6% (inactive). The figures for the nuclei count in assay [2] and in assay [3] were 44.6% and 111%, respectively. In addition, the fluorescence slope in assay [4] was -0.377 (inactive). Besides, the NADPH fluorescence slope in assay [5] was -6.2e-05 (inactive). Besides, in assay [6], the slope is 0.00522 (inactive).
On to `CCc1nnc(NC(=O)C2CC(=O)N(Cc3ccco3)C2)s1` (centres undefined), for which the cell count in assay [1] was found to be 428. The inhibition in assay [1] is 7.3% (inactive); in assay [3], -0.2% (inactive); in assay [7] it was 13.8% (inactive); in assay [8] it was 22.1% (inactive). The inhibition of aggregation in assay [2] is -11.1% (inactive). Also, the figures for the nuclei count in assay [2] and in assay [3] were 104% and 106%, respectively. Besides, in assay [4], the fluorescence slope was -0.507 (inactive). Also, the NADPH fluorescence slope in assay [5] was -6.1e-05 (inactive). The slope in assay [6] is 0.00457 (inactive).
`CCC1(c2ccc(F)cc2)NC(=O)N(CC(=O)c2ccc[nH]2)C1=O` (centres undefined): in assay [1], the cell count amounted to 556. For the same compound, the inhibition was -20.6% (inactive) in assay [1], -36.7% (inactive) in assay [3], 4.26% (inactive) in assay [7] and 27% (inactive) in assay [8]. Further, the inhibition of aggregation in assay [2] was 6.8% (inactive). The results for the nuclei count in assay [2] and in assay [3] were 99.9% and 114%, respectively. Also, the fluorescence slope in assay [4] was -0.419 (inactive). In addition, the NADPH fluorescence slope in assay [5] was -4.1e-05 (inactive). Further, in assay [6], the slope was 0.00348 (inactive).
With `Cc1ccc2nc(NCCCN3CCOCC3)c(C=NCCCN3CCOCC3)c(=O)n2c1`, the cell count in assay [1] amounted to 619. For the same compound, the inhibition is -9.6% (inactive) in assay [1], -49.1% (inactive) in assay [3], 14.7% (inactive) in assay [7] and 33.3% (inactive) in assay [8]. The inhibition of aggregation in assay [2] is -38.5% (inactive). Also, the nuclei count in assay [2] turned out to be 10.5%; in assay [3], 141%. The fluorescence slope in assay [4] is -0.435 (inactive). The NADPH fluorescence slope in assay [5] is -5.9e-05 (inactive). The slope in assay [6] is 0.00509 (inactive).
On to `COc1ccc(N=c2scc(-c3ccc(S(=O)(=O)N4CCOCC4)cc3)n2CCCO)cc1`, for which, in assay [1], the cell count was 974. Also, the inhibition in assay [1] is -6.1% (inactive); in assay [3] it was -218% (inactive); in assay [7], 41.4% (inactive); in assay [8], -19.4% (inactive). Besides, the inhibition of aggregation in assay [2] is 23% (inactive). The values for the nuclei count in assay [2] and in assay [3] were 99.9% and 136%, respectively. In assay [4], the fluorescence slope is -0.319 (inactive). Also, the NADPH fluorescence slope in assay [5] is -2.9e-05 (inactive). Also, the slope in assay [6] was 0.00558 (inactive).
In the case of `CCN(CCNC(=O)C1CCN(S(C)(=O)=O)CC1)c1ccccc1`, in assay [1], the cell count worked out at 395. Moreover, the inhibition in assay [1] was 3.8% (inactive); in assay [3], -24.7% (inactive); in assay [7], 15.1% (inactive); in assay [8], 25.2% (inactive). Besides, the inhibition of aggregation in assay [2] is -13.1% (inactive). The figures for the nuclei count in assay [2] and in assay [3] were 113% and 117%, respectively. Moreover, the fluorescence slope in assay [4] was -0.32 (inactive). The NADPH fluorescence slope in assay [5] is -3e-05 (inactive). In addition, the slope in assay [6] was 0.00548 (inactive).
In the case of `CCc1c(C)c2c(C)nn(-c3ccccc3)c2[nH]c1=O`, the cell count in assay [1] was 292. Further, the inhibition in assay [1] was -0.8% (inactive); in assay [3] it was -49.1% (inactive); in assay [7], 6.95% (inactive); in assay [8] it was -0.265% (inactive). In addition, the inhibition of aggregation in assay [2] is 21.9% (inactive). The nuclei count in assay [2] was found to be 94.5%; in assay [3] it was 123%. For the same compound, the fluorescence slope in assay [4] is -0.409 (inactive). Further, the NADPH fluorescence slope in assay [5] is -0.000123 (inactive). The slope in assay [6] is 0.00678 (inactive).
Take `CCOC(=O)CC(=O)c1cc(OC)c(OC)c(OC)c1`: in assay [1], the cell count amounted to 640. Further, the inhibition in assay [1] is -0.6% (inactive); in assay [3], -56% (inactive); in assay [7], 5.89% (inactive); in assay [8] it was 12.4% (inactive). In addition, in assay [2], the inhibition of aggregation was -4.2% (inactive). The nuclei count was 105% in assay [2] and 106% in assay [3]. Also, in assay [4], the fluorescence slope was -0.432 (inactive). Further, in assay [5], the NADPH fluorescence slope was -2.1e-05 (inactive). For the same compound, in assay [6], the slope was 0.00534 (inactive).
Take `Cc1cc(C)c2c(n1)nn1c(N3CCOCC3)cc(C)nc21`: the cell count in assay [1] was 503. The inhibition in assay [1] is -6.3% (inactive); in assay [3], -56.5% (inactive); in assay [7], 2.18% (inactive); in assay [8], 3.21% (inactive). Besides, the inhibition of aggregation in assay [2] is 5.7% (inactive). Also, the nuclei count in assay [2] was determined as 81.9%; in assay [3], 123%. In addition, the fluorescence slope in assay [4] was -0.0426 (active). Moreover, the NADPH fluorescence slope in assay [5] is -2.7e-06 (inactive). In assay [6], the slope was 0.00599 (inactive).
Regarding `Cc1c(C(=O)N2CCOCC2)oc2ccc(S(=O)(=O)N3CCCC3)cc12`, the cell count in assay [1] turned out to be 729. Besides, the inhibition in assay [1] is -14.1% (inactive); in assay [3], -31.7% (inactive); in assay [7], -1.69% (inactive); in assay [8] it was 2.47% (inactive). Moreover, the inhibition of aggregation in assay [2] was 4.5% (inactive). The nuclei count in assay [2] came out at 106%; in assay [3], 105%. Further, the fluorescence slope in assay [4] was -0.518 (inactive). Besides, in assay [5], the NADPH fluorescence slope is -7.1e-05 (inactive). In addition, the slope in assay [6] was 0.00624 (inactive).
As to `CCCC1(CCC)NC(=O)NC1=O`, in assay [1], the cell count came to 548. Moreover, the inhibition was -3.3% (inactive) in assay [1], -34.4% (inactive) in assay [3], 6.49% (inactive) in assay [7] and 14.1% (inactive) in assay [8]. For the same compound, the inhibition of aggregation in assay [2] was -41.1% (inactive). Moreover, the nuclei count was 65.5% in assay [2] and 107% in assay [3]. In addition, in assay [4], the fluorescence slope is -0.491 (inactive). Moreover, in assay [5], the NADPH fluorescence slope was -4.7e-05 (inactive). Also, the slope in assay [6] is 0.00587 (inactive).
For `O=C(CN(CCc1ccccc1)C(=O)CN1C(=O)COc2ccccc21)NCc1ccco1`, the cell count in assay [1] stood at 571. Further, the inhibition was -2.3% (inactive) in assay [1], -12.8% (inactive) in assay [3], 16.4% (inactive) in assay [7] and 23.2% (inactive) in assay [8]. In addition, the inhibition of aggregation in assay [2] was -4.1% (inactive). For the same compound, the nuclei count in assay [2] was 55.5%; in assay [3], 97.6%. In assay [4], the fluorescence slope is -0.468 (inactive). For the same compound, the NADPH fluorescence slope in assay [5] was -3.2e-06 (inactive). In addition, the slope in assay [6] was 0.00696 (inactive).
`CCOC(=O)Cc1nnc(NC(=O)c2ncn[nH]2)s1`: the cell count in assay [1] was determined as 343. Also, the inhibition in assay [1] was 0.2% (inactive); in assay [3] it was -5.5% (inactive); in assay [7], -0.284% (inactive); in assay [8], 5.11% (inactive). Also, the inhibition of aggregation in assay [2] is -4.6% (inactive). In addition, the nuclei count in assay [2] was determined as 99.8%; in assay [3], 119%. Also, the fluorescence slope in assay [4] was -0.438 (inactive). For the same compound, the NADPH fluorescence slope in assay [5] was -5.2e-05 (inactive). In addition, in assay [6], the slope is 0.00725 (inactive).

As a reminder, the inhibition is the drop in the measured response relative to a control, in per cent.
